# Laboratory results: PubChem BioAssay AID1159580 (chemical genetic matrix, 2015)
# Screen size: about 5,500 compounds; about 2,000 (36%) were called active. About 18% were inconclusive and are not listed. This is one part of the list. A number with no mark means an inactive call. Cut-off read from the data, not from the text of the source: active = normalized growth mostly below about 0.91 (no sharp cut-off); inconclusive = no clear call, values can overlap the other calls; inactive = mostly above about 0.92.
# Test: chemical genetic growth profiling, strain panel (AID 1159580);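 note: tested at 20 µM; growth read once vehicle control cultures reached saturation at 30 °C; 1 = growth at the plate median or of vehicle wells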
# Details: growth OD
smiles,measurement,setting,value
CC12CCC3C(CC=C4CC(O)CCC43C)C1CCC2=O (centres undefined),normalized growth,"S. cerevisiae deletion strains, locus YKL009W, strain mrt4, stronger effect = lower value",0.868 (active)
same,normalized growth,"S. cerevisiae deletion strains, locus YKL068W, stronger effect = lower value",1.02
same,normalized growth,"S. cerevisiae deletion strains, locus YKL085W, strain MDH1 (second series), stronger effect = lower value",0.983
same,normalized growth,"S. cerevisiae deletion strains, locus YKL085W, strain MDH1, stronger effect = lower value",0.983
same,normalized growth,"S. cerevisiae deletion strains, locus YKL160W, strain elf1, stronger effect = lower value",0.858 (active)
same,normalized growth,"S. cerevisiae deletion strains, locus YKL190W, strain CNB1, stronger effect = lower value",0.929
same,normalized growth,"S. cerevisiae deletion strains, locus YKR001C, strain vps1, stronger effect = lower value",1.01
same,normalized growth,"S. cerevisiae deletion strains, locus YKR026C, strain gcn3, stronger effect = lower value",1.03
same,normalized growth,"S. cerevisiae deletion strains, locus YKR091W, strain srl3, stronger effect = lower value",1.02
same,normalized growth,"S. cerevisiae deletion strains, locus YLL001W, strain dnm1, stronger effect = lower value",0.902 (active)
same,normalized growth,"S. cerevisiae deletion strains, locus YLL026W, stronger effect = lower value",0.88 (active)
same,normalized growth,"S. cerevisiae deletion strains, locus YLL041C, strain sdh2, stronger effect = lower value",0.999
same,normalized growth,"S. cerevisiae deletion strains, locus YLR027C, strain aat2, stronger effect = lower value",0.849 (active)
same,normalized growth,"S. cerevisiae deletion strains, locus YLR039C, strain RIC1, stronger effect = lower value",0.516 (active)
same,normalized growth,"S. cerevisiae deletion strains, locus YLR058C, strain SHM2, stronger effect = lower value",0.908
same,normalized growth,"S. cerevisiae deletion strains, locus YLR102C, strain apc9, stronger effect = lower value",1.02
same,normalized growth,"S. cerevisiae deletion strains, locus YLR221C, strain rsa3, stronger effect = lower value",0.779 (active)
same,normalized growth,"S. cerevisiae deletion strains, locus YLR258W, strain gsy2, stronger effect = lower value",0.939
same,normalized growth,"S. cerevisiae deletion strains, locus YLR262C, strain YPT6 (second series), stronger effect = lower value",0.441 (active)
same,normalized growth,"S. cerevisiae deletion strains, locus YLR268W, strain sec22, stronger effect = lower value",0.882 (active)
same,normalized growth,"S. cerevisiae deletion strains, locus YLR320W, strain mms22, stronger effect = lower value",0.429 (active)
same,normalized growth,"S. cerevisiae deletion strains, locus YLR330W, strain CHS5, stronger effect = lower value",0.929
same,normalized growth,"S. cerevisiae deletion strains, locus YLR342W, strain FKS1 (second series), stronger effect = lower value",0.781 (active)
same,normalized growth,"S. cerevisiae deletion strains, locus YLR342W, strain FKS1, stronger effect = lower value",0.932
same,normalized growth,"S. cerevisiae deletion strains, locus YLR357W, strain rsc2, stronger effect = lower value",1.1
same,normalized growth,"S. cerevisiae deletion strains, locus YLR370C, strain arc18, stronger effect = lower value",0.993
same,normalized growth,"S. cerevisiae deletion strains, locus YLR371W, strain rom2, stronger effect = lower value",1.07
same,normalized growth,"S. cerevisiae deletion strains, locus YLR384C, strain iki3, stronger effect = lower value",1.03
same,normalized growth,"S. cerevisiae deletion strains, locus YLR418C, strain cdc73, stronger effect = lower value",0.766 (active)
same,normalized growth,"S. cerevisiae deletion strains, locus YML016C, strain PPZ1, stronger effect = lower value",0.979
same,normalized growth,"S. cerevisiae deletion strains, locus YML032C, strain rad52, stronger effect = lower value",0.855 (active)
same,normalized growth,"S. cerevisiae deletion strains, locus YML120C, strain ndi1, stronger effect = lower value",0.92
same,normalized growth,"S. cerevisiae deletion strains, locus YML124C, strain tub3, stronger effect = lower value",1
same,normalized growth,"S. cerevisiae deletion strains, locus YMR058W, strain fet3, stronger effect = lower value",0.885 (active)
same,normalized growth,"S. cerevisiae deletion strains, locus YMR078C, strain ctf18, stronger effect = lower value",1.02
same,normalized growth,"S. cerevisiae deletion strains, locus YMR125W, strain sto1, stronger effect = lower value",0.971
same,normalized growth,"S. cerevisiae deletion strains, locus YMR129W, stronger effect = lower value",0.975
same,normalized growth,"S. cerevisiae deletion strains, locus YMR205C, strain PFK2, stronger effect = lower value",0.811 (active)
same,normalized growth,"S. cerevisiae deletion strains, locus YMR223W, strain ubp8, stronger effect = lower value",0.946
same,normalized growth,"S. cerevisiae deletion strains, locus YMR231W, strain pep5, stronger effect = lower value",0.989
same,normalized growth,"S. cerevisiae deletion strains, locus YMR263W, strain SAP30, stronger effect = lower value",0.976
same,normalized growth,"S. cerevisiae deletion strains, locus YMR307W, strain GAS1, stronger effect = lower value",1.11
same,normalized growth,"S. cerevisiae deletion strains, locus YNL067W, strain RPL9B, stronger effect = lower value",0.917
same,normalized growth,"S. cerevisiae deletion strains, locus YNL071W, strain lat1, stronger effect = lower value",0.513 (active)
same,normalized growth,"S. cerevisiae deletion strains, locus YNL153C, strain GIM3, stronger effect = lower value",0.887
same,normalized growth,"S. cerevisiae deletion strains, locus YNL209W, strain ssb2, stronger effect = lower value",0.927 (active)
same,normalized growth,"S. cerevisiae deletion strains, locus YNL233W, strain BNI4, stronger effect = lower value",0.889
same,normalized growth,"S. cerevisiae deletion strains, locus YNL248C, strain rpa49, stronger effect = lower value",0.777 (active)
same,normalized growth,"S. cerevisiae deletion strains, locus YNL250W, strain rad50, stronger effect = lower value",0.947
same,normalized growth,"S. cerevisiae deletion strains, locus YNL271C, strain bni1, stronger effect = lower value",0.993
same,normalized growth,"S. cerevisiae deletion strains, locus YNL298W, strain CLA4, stronger effect = lower value",0.929
same,normalized growth,"S. cerevisiae deletion strains, locus YNL307C, strain MCK1, stronger effect = lower value",0.707 (active)
same,normalized growth,"S. cerevisiae deletion strains, locus YNL322C, strain KRE1 (second series), stronger effect = lower value",1.01
same,normalized growth,"S. cerevisiae deletion strains, locus YNL322C, strain KRE1, stronger effect = lower value",0.924 (active)
same,normalized growth,"S. cerevisiae deletion strains, locus YNR049C, strain mso1, stronger effect = lower value",1.01
same,normalized growth,"S. cerevisiae deletion strains, locus YNR052C, strain pop2, stronger effect = lower value",0.861 (active)
same,normalized growth,"S. cerevisiae deletion strains, locus YOL006C, strain TOP1, stronger effect = lower value",0.572
same,normalized growth,"S. cerevisiae deletion strains, locus YOL012C, strain htz1",1.48
same,normalized growth,"S. cerevisiae deletion strains, locus YOL147C, strain pex11, stronger effect = lower value",0.91 (active)
same,normalized growth,"S. cerevisiae deletion strains, locus YOR001W, strain rrp6, stronger effect = lower value",0.8 (active)
same,normalized growth,"S. cerevisiae deletion strains, locus YOR061W, strain CKA2, stronger effect = lower value",0.907
same,normalized growth,"S. cerevisiae deletion strains, locus YOR069W, strain VPS5, stronger effect = lower value",0.962
same,normalized growth,"S. cerevisiae deletion strains, locus YOR070C, strain gyp1, stronger effect = lower value",0.81 (active)
same,normalized growth,"S. cerevisiae deletion strains, locus YOR080W, strain dia2, stronger effect = lower value",0.974
same,normalized growth,"S. cerevisiae deletion strains, locus YOR083W, strain WHI5, stronger effect = lower value",0.86 (active)
same,normalized growth,"S. cerevisiae deletion strains, locus YOR106W, strain vam3, stronger effect = lower value",0.89
same,normalized growth,"S. cerevisiae deletion strains, locus YOR136W, strain idh2, stronger effect = lower value",1.01
same,normalized growth,"S. cerevisiae deletion strains, locus YOR144C, strain elg1, stronger effect = lower value",0.987
same,normalized growth,"S. cerevisiae deletion strains, locus YOR184W, strain ser1, stronger effect = lower value",0.694 (active)
same,normalized growth,"S. cerevisiae deletion strains, locus YOR265W, strain rbl2, stronger effect = lower value",0.969
same,normalized growth,"S. cerevisiae deletion strains, locus YOR270C, strain vph1, stronger effect = lower value",0.578 (active)
same,normalized growth,"S. cerevisiae deletion strains, locus YOR290C, strain snf2, stronger effect = lower value",0.848 (active)
same,normalized growth,"S. cerevisiae deletion strains, locus YOR316C, strain cot1, stronger effect = lower value",1.04
same,normalized growth,"S. cerevisiae deletion strains, locus YPL051W, strain arl3, stronger effect = lower value",0.861 (active)
same,normalized growth,"S. cerevisiae deletion strains, locus YPL078C, strain atp4, stronger effect = lower value",0.864 (active)
same,normalized growth,"S. cerevisiae deletion strains, locus YPL106C, strain sse1, stronger effect = lower value",1.27 [resistant] (active)
same,normalized growth,"S. cerevisiae deletion strains, locus YPL240C, strain hsp82, stronger effect = lower value",1.01
same,normalized growth,"S. cerevisiae deletion strains, locus YPL241C, strain CIN2, stronger effect = lower value",1.02
same,normalized growth,"S. cerevisiae deletion strains, locus YPR119W, strain clb2, stronger effect = lower value",1.05
same,normalized growth,"S. cerevisiae deletion strains, locus YPR141C, strain kar3, stronger effect = lower value",1.06
same,normalized growth,"S. cerevisiae deletion strains, locus YPR163C, strain tif3, stronger effect = lower value",0.893 (active)
same,normalized growth,"S. cerevisiae deletion strains, locus YPR167C, strain met16, stronger effect = lower value",0.928
same,normalized growth,"S. cerevisiae deletion strains, strain wtn01, stronger effect = lower value",0.854 (active)
same,normalized growth,"S. cerevisiae strains, strain wild type, stronger effect = lower value",0.877 (active)
